Hits are enriched below; roughly 4.6% of the tested compounds scored in any of these assays.
PNC inhibitor = High Content Assay for Compounds that inhibit the Assembly of the Perinucleolar Compartment. activity change (PNC), negative = inhibition, % at 10 µM. PC3M PTB-GFP, PNC prevalence imaging, 16 h; active compounds read low. AID 2417, 2010. 3.1% of 140,000 active;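 active = readout at or below -70, meaning at least 70% loss of cells showing the perinucleolar compartment, a nuclear body marking cancer cells; inconclusive = readout between -30 and a set limit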;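 also: plate controls were DMSO wells for no effect and camptothecin positive control wells for full effect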
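PC3M cells stably expressing PTB-GFP, 750–1000 cells/well, treated 16 h at 37 °C with compound (23 nl of library stock), in duplicate. After paraformaldehyde fixation and Hoechst stain, imaged at 20x; PNC prevalence scored by image analysis.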
Tau fibril ThT = qHTS for Inhibitors of Tau Fibril Formation, Thioflavin T Binding; Microtubule-associated protein tau (Homo sapiens), P10636; recombinant tau K18 P301L, heparin-induced fibrillization, ThT fluorescence; Potency, µM (doses to about 57.4 µM), inactives show at the highest dose activity, negative = inhibition, hits mostly inhibitors; 2.1% of 270,000 active; also: potency is read from the fitted curve at half-maximal effect; nearly all actives have a fitted effect of over 55% in size
Target sequence (P10636 561-689 P618L limits assumed): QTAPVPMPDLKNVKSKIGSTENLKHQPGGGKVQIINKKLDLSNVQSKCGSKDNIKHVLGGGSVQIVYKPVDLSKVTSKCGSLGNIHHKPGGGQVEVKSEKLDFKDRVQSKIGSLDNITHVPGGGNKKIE
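Tau K18 P301L fragment (15 uM unlabeled plus 0.24 uM Alexa 594-labeled) in 100 mM sodium acetate pH 7 with compound, fibrillization induced by 20 uM heparin for 6 hr at 37 C. Thioflavin T (30 uM) added, fluorescence read after 1 hr (ex 450, em 510 nm).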
TexasRed fluor = Total Fluorescence Counterscreen for Inhibitors of the Interaction of Thyroid Hormone Receptor and Steroid Receptor Coregulator 2 | TRb/SRC2 Texas Red total fluorescence interference | Potency, µM (highest dose often 106 µM), for inactives: top-dose fluorescence change, negative = quenching | 0.29% of 280,000 active | AID 1479, 2009; active = well fitted curve in either direction with a large enough effect; inconclusive = small, poorly fitted or top-dose-only effect; also: potency is read from the fitted curve at half-maximal effect
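Human TRb ligand-binding domain at 0.6 uM with 20 nM Texas Red SRC2 peptide in Tris buffer containing 1 uM T3 and 5% DMSO, incubated with compound 5 h at ambient temperature. Total fluorescence (555/632 nm) calculated as parallel + 2 × perpendicular.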
Tau fibril FP = qHTS for Inhibitors of Tau Fibril Formation, Fluorescence Polarization; Potency, µM (titrated, usually from 57.7 µM), for the others: at the top dose activity, negative = inhibition, hits mostly inhibitors; K18 P301L tau heparin fibrillization, Alexa594 FP, 6 h; 0.39% of 280,000 active; Microtubule-associated protein tau (Homo sapiens), P10636; also: potency is read from the fitted curve at half-maximal effect; nearly all actives have a fitted effect of over 55% in size
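Compound effects on tau fibrillization are measured by Alexa 594 fluorescence polarization (ex 555, em 632 nm). K18 P301L tau is used at 15 uM with 0.24 uM labeled tracer, and 20 uM heparin induces aggregation over 6 hr at 37 C.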
TRb SRC2 PPI = qHTS for Inhibitors of the Interaction of Thyroid Hormone Receptor and Steroid Receptor Coregulator 2. Thyroid hormone receptor beta (Homo sapiens), P10828. TRbeta-SRC2 peptide binding, fluorescence polarization; receptor liganded with 1 µM T3. Potency, µM (titrated, usually from 106 µM), for inactives: at the top dose activity change, negative = inhibition, actives largely listed as inhibitors. 0.065% of 280,000 active;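 also: potency is read from the fitted curve at half-maximal effect; plate controls were bound peptide for no effect and peptide without receptor for full effect; nearly all actives have a fitted effect of over 50% in size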
Target sequence (P10828 whole entry, looked up): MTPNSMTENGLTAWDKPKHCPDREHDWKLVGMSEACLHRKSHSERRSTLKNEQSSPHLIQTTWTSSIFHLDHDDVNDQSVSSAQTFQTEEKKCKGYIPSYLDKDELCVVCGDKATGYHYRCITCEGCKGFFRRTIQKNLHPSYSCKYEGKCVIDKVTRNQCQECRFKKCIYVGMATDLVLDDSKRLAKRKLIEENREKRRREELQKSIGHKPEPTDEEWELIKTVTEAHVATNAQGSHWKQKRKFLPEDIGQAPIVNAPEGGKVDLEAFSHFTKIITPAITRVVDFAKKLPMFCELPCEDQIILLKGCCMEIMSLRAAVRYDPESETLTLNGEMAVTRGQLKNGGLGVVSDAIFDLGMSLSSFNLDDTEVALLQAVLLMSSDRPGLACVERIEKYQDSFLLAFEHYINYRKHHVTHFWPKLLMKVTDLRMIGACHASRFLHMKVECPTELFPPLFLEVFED
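Quantitative HTS by FP: 0.6 uM TRb LBD, 20 nM labeled SRC2 20-mer, 1 uM T3, 5% DMSO; 5 hr ambient incubation; % activity per concentration and potencies from concentration series.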
Tau fluor cs = Counterscreen qHTS for Inhibitors of Tau Fibril Formation, Fluorescence Polarization | Potency, µM (series often up to 57.7 µM), inactives show at the highest dose activity change, negative = decrease | tau K18 P301L (four-repeat tau fragment) Alexa594 fluorescence, heparin fibrillization | 0.93% of 280,000 active; also: potency is read from the fitted curve at half-maximal effect; nearly all actives have a fitted effect of over 55% in size
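Human K18 P301L tau (15 uM unlabeled plus 0.24 uM Alexa 594-labeled, final) in 100 mM sodium acetate pH 7 was mixed with compound and 20 uM heparin and incubated 6 hr at 37 C.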
* hit, by the source's call; ? = inconclusive; · = no result shown; [ ] = another dose, or the depositor's remark. Unless noted, calls follow the shape of the dose curve; as a rule, active = well fitted curve in the direction sought with a large enough effect; inconclusive = small, poorly fitted or top-dose-only effect, or another doubt; inactive = no such curve, though single readings can be large; an effect the other way counts as inactive or inconclusive. Unless noted, % is scaled to controls: 0 for no effect and ±100 for the full control effect.

SMILES	PNC inhibitor	Tau fibril ThT	TexasRed fluor	Tau fibril FP	TRb SRC2 PPI	Tau fluor cs
COc1cc(/C=N/NC(=O)c2ccc(Cl)cc2)ccc1OCC(=O)N1CC(C)OC(C)C1 (stereo not given)	·	-15%	-4%	-8%	1%	-9%
Oc1c(Cl)cc(Cl)cc1Sc1cc(Cl)cc(Cl)c1O	32	14µM*	?	0%	?	?
O=C(NC(Cc1ccccc1)C(=O)O)c1ccco1 (stereo not given)	·	5%	-2%	5%	-3%	10%
CCc1ccc(O)c(N=Cc2cccc(C)c2O)c1	-17	?	-6%	-8%	-2%	?
Cc1cccc(OCCn2cc(/C=N/NC(=O)c3ccncc3)c3ccccc32)c1	?	?	-5%	2%	5%	16µM*[quencher]
O=C(Nc1ccccc1)c1cc2ccccc2o1	-100*	-2%	-3%	5%	-6%	-1%
Nc1c(S(=O)(=O)c2cccs2)c2nc3ccccc3nc2n1/N=C/c1cccc(O)c1	30	0%	-1%	7.9µM*	4%	3.2µM*[quencher]
CC(=O)Nc1ccc(S(=O)(=O)N2CCN(S(=O)(=O)N3CCCCC3)CC2)cc1	·	6%	0%	-7%	-4%	-3%
Cc1ccc(-c2nc3ccc(Cl)cn3c2Nc2ccc3c(c2)OCCO3)o1	·	-2%	0%	8%	-3%	-25%
CN(C)c1ccc(NC(=O)c2cnsn2)cc1	·	10µM*	-1%	-2%	3%	-21%
O=C(Cn1c(=O)ccc2cc(S(=O)(=O)N3CCCC3)ccc21)NCc1ccc(Cl)cc1	·	-1%	2%	-4%	-1%	-18%
Cc1cccc(NC(=O)/C(C#N)=C/c2cn(CC(=O)NCc3ccco3)c3ccccc23)c1C	17	-3%	-2%	7%	-2%	-4%
O=C(O)C1CN(CCCP(=O)(O)O)CCN1 (stereo not given)	·	-3%	?	-4%	-25%	-11%
O=C1CC(SCc2nc3ccccc3[nH]2)C(=O)N1c1cccc(Cl)c1 (stereo not given)	?	?	0%	1%	3%	-21%
O=C1Cc2ccccc2N1c1c(Cl)cccc1Cl	?	-1%	0%	0%	8%	-4%
O=C(O)CCN1C(=O)/C(=C\c2ccc(-c3nc4ccccc4s3)o2)SC1=S	-17	2µM*	-1%	-16%	-2%	-28%
Cc1ccc(NS(=O)(=O)c2ccc3[nH]c4c(c3c2)CCCCC4)cc1	·	0%	-3%	2%	1%	7.9µM*[quencher]
O=C(CSc1ccc(-c2ccncc2)nn1)c1ccccc1	·	-10%	1%	-10%	1%	-9%
O=C(O)c1cccc(-c2ccc(/C=N/Nc3ccc([N+](=O)[O-])cc3)o2)c1	·	·	-13%	-9%	0%	16µM*[quencher]
CC(C)COc1ccc(/C=C2/Sc3ccccc3C2=O)cc1	62	4.5µM*	0%	12%	4%	-5%
Cc1nnc(SCC(=O)N2CCN(C(=O)c3ccco3)CC2)n1-c1ccccc1	·	0%	-2%	7%	1%	6%
O=C(Nc1cccc(NC(=O)C2CC3CCCC(C2)C3=O)n1)C1CC2CCCC(C1)C2=O (stereo not given)	?	-9%	1%	2%	-12%	-9%
Cc1cc(-c2csc(NC(=O)c3ccc(=O)[nH]c3)n2)c(C)n1Cc1ccco1	·	4µM*	?	?	4%	?
O=C(CSc1nc(-c2ccccc2)[nH]c1-c1ccccc1)Nc1ccc2c(c1)OCCO2	·	?	-2%	-14%	0%	10µM*[quencher]
COc1ccc(Nc2nc(Cl)nc(NCCO)n2)cc1	-27	2%	-6%	5%	9%	7%
SMILES	PNC inhibitor	Tau fibril ThT	TexasRed fluor	Tau fibril FP	TRb SRC2 PPI	Tau fluor cs
COc1cccc(C(=O)Nn2c(C)nnc2-n2nc(C)cc2C)c1	-100*	-3%	-4%	2%	-9%	2%
CC(C)c1nc(SCC(=O)N2CCOCC2)c2c(=O)n(C)c(=O)n(C)c2n1	-106*	-2%	-3%	-3%	10%	-1%
Cc1c(/C=N/Nc2ccc([N+](=O)[O-])cn2)c2ccccc2n1Cc1ccccc1	·	?	1%	8%	1%	?
COc1ccc(NC(=O)c2cc3cccc(OC)c3oc2=Nc2ccc(C(=O)O)cc2)cc1OC	·	14µM*	-14%	?	4%	?
Cc1ccc2nc(NC(=O)c3ccc(Cn4cc(Cl)cn4)o3)sc2c1	-100*	2%	-3%	-10%	-6%	-18%
Cc1ccc(Cn2cc(/C=N/Nc3ccc([N+](=O)[O-])cn3)c3ccccc32)cc1	?	10µM*	-3%	12%	1%	11µM*[quencher]
CC(C)NC(=O)NC(=O)COC(=O)c1ccccc1F	-115*	-3%	-2%	-1%	2%	-6%
N#CC1=C(N)NC(SCc2ccc(F)cc2)=C(C#N)C12CCCCC2	-2	-8%	-2%	?	-4%	18µM*[quencher]
O=C(Cn1cc(C(F)(F)F)ccc1=O)Nc1ccc(N2CCOCC2)cc1	·	-10%	-3%	5%	-7%	-6%
C=CCOc1ccc(-c2nc3c(c(=O)[nH]c(=O)n3CCCC)n2C)cc1OC	·	-4%	-3%	0%	-4%	-1%
O=c1c(Cl)c(Cl)cnn1Cc1ccccc1Cl	?	13%	-1%	3%	-3%	11%
COCCCNC(=O)Cn1cnc2sc(C)c(S(=O)(=O)N3CCN(c4ncccn4)CC3)c2c1=O	·	-2%	0%	-1%	-1%	-6%
COCC(C)n1c(SCC(=O)NNC(=O)c2ccc(F)cc2)nc2ccccc2c1=O (stereo not given)	-94*	-4%	-3%	-3%	2%	-8%
O=C(N/C(=C/c1ccco1)C(=O)N1CCCC1)c1cccs1	-106*	4%	0%	-12%	-4%	3%
Cc1ccc(Cn2ncc(Cl)c(Cl)c2=O)cc1	-105*	-7%	0%	-4%	9%	5%
O=C(O)c1cc(-c2ccco2)[nH]n1	-89*	?	-2%	-2%	-6%	1%
O=C(c1ccncc1)N(c1ccc2oc3c(c2c1)CCCC3)S(=O)(=O)c1ccc(F)cc1	?	?	-1%	13%	-4%	-18%
O=C(Nc1ccc(Cl)c(S(=O)(=O)Nc2ccccc2Cl)c1)c1cccs1	?	-6%	-1%	?	0%	25µM*[quencher]
C#CCn1c(=NC(=O)c2ccc(S(=O)(=O)N3CCc4ccccc4C3)cc2)sc2cc(S(N)(=O)=O)ccc21	-134*	5%	0%	?	7%	-6%

Compound activity deposited in PubChem BioAssay by National Center for Advancing Translational Sciences (NCATS).
